Source: PubChem BioAssay (The Scripps Research Institute Molecular Screening Center)
The list is not random: actives were taken first. Their share in the collection is about 1.1%.
OPRM1-OPRD1 ag: agonists of human mu-delta opioid receptor heterodimerization; 340,000 tested, 0.3% active; P35372+P41143; activation, % at 9.3 µM; cells, OPRM1-OPRD1 heterodimerization, luminescence; in the data active means activation above about 18%;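 further: 0% = vehicle-treated cells and 100% = reference agonist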
HTR5A inv ag: HTR5A inverse agonism, opioid heterodimer counter-screen; 340,000 tested, 0.083% active; inhibition, % at 9.3 µM; HTR5A cell line, luminescence; in the data active means inhibition mostly above about 23%, no sharp cut-off; inactive means mostly below about 18%;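 further: 0% = cells with DMSO and 100% = no-cell wells with DMSO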
Target sequence (P47898 whole entry, looked up): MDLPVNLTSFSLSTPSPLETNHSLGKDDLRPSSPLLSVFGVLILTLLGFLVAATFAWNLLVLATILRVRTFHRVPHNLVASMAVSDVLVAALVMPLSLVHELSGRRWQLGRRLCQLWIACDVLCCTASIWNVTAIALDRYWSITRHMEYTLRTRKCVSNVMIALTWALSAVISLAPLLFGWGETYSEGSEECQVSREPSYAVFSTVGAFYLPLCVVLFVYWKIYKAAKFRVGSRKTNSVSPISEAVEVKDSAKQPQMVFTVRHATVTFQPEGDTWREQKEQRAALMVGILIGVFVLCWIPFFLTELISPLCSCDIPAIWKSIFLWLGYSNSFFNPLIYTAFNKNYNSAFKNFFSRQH
HTR5A ag: counter-screen for OPRM1-OPRD1 agonists: human HTR5A agonism | HTR5A agonist assay, luminescence, cell-based | activation, % at 9.3 µM | 340,000 tested, 0.61% active | AID 504692; in the data active means activation mostly above about 9.5%, no sharp cut-off; inactive means mostly below about 7.6%;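 further: 0% = cells with vehicle only and 100% = reference agonist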
OPRM1-OPRD1 inv: mu-delta opioid heterodimer inverse agonism. P35372+P41143. AID 504357. cell-based MOR-DOR heterodimer luminescence. 340,000 tested, 0.21% active. inhibition, % at 9.3 µM; in the data active means inhibition above about 22%, passing the limit was not always enough;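 further: 0% = cells with DMSO and 100% = wells without cells with DMSO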
HTR5A ag counter: counter-screen for OPRM1-OPRD1 agonists: human HTR5A agonism; HTR5A agonist counterscreen, cell luminescence; 830 tested, 8% active; activation, % at 9.3 µM; shares compounds with OPRM1-OPRD1 ag; in the data active means activation above about 17%;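 further: 0% = vehicle-treated cells and 100% = reference agonist response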
Numbers without * were called inactive; / = no result given; ! = not active in a repeat.

SMILES | OPRM1-OPRD1 ag | HTR5A inv ag | HTR5A ag | OPRM1-OPRD1 inv | others
Cc1cccc(C)c1OP(N)(=O)OCC(F)(F)F (configuration not stated) | -4.5 | 4.7 | 1.6 | 22.6
Cc1cc([N+](=O)[O-])c(Cl)cc1NC(=O)C(C)C | 0.2 | 4.7 | -3.0 | -1.1
Clc1cccc(CNCCc2ccc3c(c2)OCO3)c1 | 2.4 | 19.1 | -5.4 | -11.0
COc1cc(N2C(=O)CC(=O)NC2=O)cc(OC)c1OC | -4.7 | -4.2 | 1.1 | 21.8
Cc1cccc(CCNCc2cc3ccc(C)cc3[nH]c2=O)c1 | -1.0 | -43.3 | 11.8* | 4.5
COC(=O)C1=C(c2cccc(C#N)c2)C[C@@H]2CC[C@H]1N2C(=O)NCCOc1ccccc1 | -1.2 | -12.6 | 2.5 | 6.6
CC1=C2C(=O)C3C(CC=C4CC(O)CCC43C)C2CCC12OC1CC(C)CNC1C2C (configuration not stated) | -2.9 | -11.6 | 3.1 | 13.3
c1coc(CNCCc2c[nH]c3ccccc23)c1 | -2.1 | -49.6 | 13.4* | 9.5
Cc1cc(Oc2cc(NN3CCCCC3)c([N+](=O)[O-])cc2[N+](=O)[O-])ccc1[N+](=O)[O-] | -0.7 | 4.2 | 8.0 | 3.4
N#Cc1cc2c(nc1SCC(=O)Nc1ccc(Cl)cc1)C1CCN2CC1 | 0.8 | -1.7 | 12.0* | -4.2
C[C@@H]1O[C@@H](O[C@H]2C[C@@H](O)[C@]3(CO)[C@H]4[C@H](O)C[C@]5(C)[C@@H](C6COC(=O)C6)CC[C@]5(O)[C@@H]4CC[C@]3(O)C2)[C@H](O)[C@H](O)[C@H]1O (some centres not stated) | 73.0* | -80.6 | 27.2 | -404.3
O=c1c2ccccc2nc(/C=C/c2ccc(O)cc2)n1-c1cccc(O)c1 | -2.0 | -25.1 | 9.8* | 11.7
CC1(C)C[C@H]2C=C(C=O)[C@]3(C=O)C[C@]3(C)[C@H]2C1 | 11.0 | 1.2 | 41.5* | -60.7
COc1ccc(C(=O)N/N=C/C23CC[C@@H](O)CC2(O)CC[C@@H]2[C@@H]3CCC3(C)C(C4=CC(=O)OC4)CCC23O)cc1 (some centres not stated) | 33.5* | 19.3 | 30.1* | -169.0
CC(C)(C#CC(=O)O)OOC(c1ccccc1)(c1ccccc1)c1ccccc1 | -1.7 | 5.9 | -1.6 | 8.3
Cc1cc(C)cc(N2C(=O)NC(=O)/C(=C\c3cccn3-c3ccccc3)C2=O)c1 | 1.4 | -22.6 | 12.5 | -6.8
NC(=Nc1ccccc1)NN=Cc1c[nH]c2ccccc12 | 0.9 | -49.2 | 12.8* | -4.6
O=c1c2ccccc2nc(/C=C/c2ccccc2F)n1-c1ccccc1O | 29.3* | 2.5 | -0.7 | -150.3
NS(=O)(=O)c1nc[nH]c1[N+](=O)[O-] | -2.7 | -2.0 | 0.5 | 14.2
C=CCN1C[C@@H](C)N(C(c2ccc(C(=O)N(CC)CC)cc2)c2cccc(OC)c2)C[C@@H]1C (some centres not stated) | / | -21.3 | -1.1 | / | HTR5A ag counter=-1.4
S=c1[nH]c2ccccc2[nH]1 | -3.5 | -28.7 | 10.4* | 15.9
Cc1c(NC(NC(=O)CF)C(Cl)(Cl)Cl)c(=O)n(-c2ccccc2)n1C (configuration not stated) | -3.1 | -16.3 | -12.9 | 15.4
Cc1cc(C)cc(N2C(=O)NC(=O)/C(=C\c3cccn3-c3ccc(Cl)cc3)C2=O)c1 | 1.4 | -51.4 | 14.1* | -7.2
CC1(C)CN=C(Nc2ccccc2C(F)(F)F)S1 | -2.4 | 0.2 | 11.3* | 13.9
C#CC1(O)C=CC2C3CCC4=CC(=O)CCC4C3CCC21CC (configuration not stated) | 0.6 | 10.0 | -2.8 | -2.5
SMILES | OPRM1-OPRD1 ag | HTR5A inv ag | HTR5A ag | OPRM1-OPRD1 inv | others
CC(Cc1ccccc1)NC(=O)Cc1ccc(N(C)C)cc1 (configuration not stated) | -1.3 | 27.0 | 1.1 | 6.5
CN1CC(C#N)C2(O)c3ccccc3CCC2C1 (configuration not stated) | -2.0 | -12.7 | 0.3 | 10.1
Cc1ccc(-n2c(O)c(C=NCCN3CCNCC3)c(=O)[nH]c2=S)cc1 | -1.0 | 1.9 | -0.6 | 4.5
C=C1C(=O)OC2CC(C)C3C=CC(=O)C3(C)C(O)C12 (configuration not stated) | -2.8 | 14.8 | -3.8 | 14.2
CC(=O)OC1C2CCCC1C(N1CCCC1)CC2 (configuration not stated) | -2.7 | 1.2 | 13.0*! | 11.5
Cc1cc(N2CCN(C)CC2)nc2ccccc12 | -0.1 | -34.2 | 9.1* | 0.7
CCn1nc(-c2ccccc2)nc2c(=O)n(C)c(=O)nc1-2 | 23.9* | 17.8 | 9.0 | -142.4
